Data on one compound can be found in ChEMBL document CHEMBL2218924, “A broad activity screen in support of a chemogenomic map for kinase signalling research and drug discovery” (Biochem J, 2013).

The target in assay [1] is Tyrosine-protein kinase SYK (Homo sapiens) (UniProt P43405). To be noted: at 10 µM.
The target in assay [2] is T1, Mitogen-activated protein kinase kinase kinase 7 (Homo sapiens) (UniProt O43318).
T1 sequence (whole entry): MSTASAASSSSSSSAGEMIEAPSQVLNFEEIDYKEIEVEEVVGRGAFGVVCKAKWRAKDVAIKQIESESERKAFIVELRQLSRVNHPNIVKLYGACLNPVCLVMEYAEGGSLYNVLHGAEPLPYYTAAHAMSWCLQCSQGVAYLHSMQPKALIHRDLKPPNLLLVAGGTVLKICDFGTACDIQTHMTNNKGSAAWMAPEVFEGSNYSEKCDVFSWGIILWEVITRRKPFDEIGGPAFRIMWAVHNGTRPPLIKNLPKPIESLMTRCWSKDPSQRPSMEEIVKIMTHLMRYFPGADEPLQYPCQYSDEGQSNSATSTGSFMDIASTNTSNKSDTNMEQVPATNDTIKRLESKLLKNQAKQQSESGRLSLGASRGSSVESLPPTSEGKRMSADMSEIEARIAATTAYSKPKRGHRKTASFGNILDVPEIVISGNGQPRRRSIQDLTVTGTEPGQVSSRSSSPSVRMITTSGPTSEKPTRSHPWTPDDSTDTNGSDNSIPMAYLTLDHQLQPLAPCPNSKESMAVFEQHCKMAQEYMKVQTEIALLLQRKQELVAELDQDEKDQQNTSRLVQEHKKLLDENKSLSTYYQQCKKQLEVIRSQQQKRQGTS
To be noted: at 1 µM.

For assay [3], the target named is T1, Mitogen-activated protein kinase kinase kinase 7 (Homo sapiens). Particulars: at 10 µM.
The target of assay [4] is T2, Serine/threonine-protein kinase TAO1 (Homo sapiens) (UniProt Q7L7X3).
T2 sequence (whole entry): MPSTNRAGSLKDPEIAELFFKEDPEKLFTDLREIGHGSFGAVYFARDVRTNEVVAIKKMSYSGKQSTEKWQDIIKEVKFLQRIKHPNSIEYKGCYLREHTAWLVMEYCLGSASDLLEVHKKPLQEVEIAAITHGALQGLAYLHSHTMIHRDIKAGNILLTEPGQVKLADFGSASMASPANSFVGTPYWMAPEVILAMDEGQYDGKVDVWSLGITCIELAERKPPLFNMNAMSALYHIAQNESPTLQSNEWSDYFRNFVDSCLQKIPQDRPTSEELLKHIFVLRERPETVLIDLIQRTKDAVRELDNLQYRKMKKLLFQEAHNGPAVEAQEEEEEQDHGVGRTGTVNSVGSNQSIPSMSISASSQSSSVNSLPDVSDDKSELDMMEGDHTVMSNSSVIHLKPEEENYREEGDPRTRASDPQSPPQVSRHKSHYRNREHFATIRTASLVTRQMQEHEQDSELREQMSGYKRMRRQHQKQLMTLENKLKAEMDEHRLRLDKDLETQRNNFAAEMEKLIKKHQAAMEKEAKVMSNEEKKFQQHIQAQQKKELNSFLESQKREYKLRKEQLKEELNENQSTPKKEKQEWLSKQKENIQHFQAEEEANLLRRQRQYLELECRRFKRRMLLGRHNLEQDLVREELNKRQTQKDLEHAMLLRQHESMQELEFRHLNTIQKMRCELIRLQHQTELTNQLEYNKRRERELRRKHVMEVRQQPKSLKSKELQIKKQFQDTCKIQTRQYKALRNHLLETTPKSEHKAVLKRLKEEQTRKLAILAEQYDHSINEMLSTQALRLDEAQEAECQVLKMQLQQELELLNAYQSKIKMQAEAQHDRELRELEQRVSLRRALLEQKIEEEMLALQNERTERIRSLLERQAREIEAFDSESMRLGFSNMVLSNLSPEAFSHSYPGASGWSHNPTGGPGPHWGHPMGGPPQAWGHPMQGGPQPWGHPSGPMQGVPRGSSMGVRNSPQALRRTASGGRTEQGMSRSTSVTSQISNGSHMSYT
Particulars: at 1 µM.

The target of assay [5] is T2, Serine/threonine-protein kinase TAO1 (Homo sapiens). Particulars: at 10 µM.
Assay [6] deals with T3, Serine/threonine-protein kinase TAO2 (Homo sapiens) (UniProt Q9UL54).
T3 sequence (whole entry): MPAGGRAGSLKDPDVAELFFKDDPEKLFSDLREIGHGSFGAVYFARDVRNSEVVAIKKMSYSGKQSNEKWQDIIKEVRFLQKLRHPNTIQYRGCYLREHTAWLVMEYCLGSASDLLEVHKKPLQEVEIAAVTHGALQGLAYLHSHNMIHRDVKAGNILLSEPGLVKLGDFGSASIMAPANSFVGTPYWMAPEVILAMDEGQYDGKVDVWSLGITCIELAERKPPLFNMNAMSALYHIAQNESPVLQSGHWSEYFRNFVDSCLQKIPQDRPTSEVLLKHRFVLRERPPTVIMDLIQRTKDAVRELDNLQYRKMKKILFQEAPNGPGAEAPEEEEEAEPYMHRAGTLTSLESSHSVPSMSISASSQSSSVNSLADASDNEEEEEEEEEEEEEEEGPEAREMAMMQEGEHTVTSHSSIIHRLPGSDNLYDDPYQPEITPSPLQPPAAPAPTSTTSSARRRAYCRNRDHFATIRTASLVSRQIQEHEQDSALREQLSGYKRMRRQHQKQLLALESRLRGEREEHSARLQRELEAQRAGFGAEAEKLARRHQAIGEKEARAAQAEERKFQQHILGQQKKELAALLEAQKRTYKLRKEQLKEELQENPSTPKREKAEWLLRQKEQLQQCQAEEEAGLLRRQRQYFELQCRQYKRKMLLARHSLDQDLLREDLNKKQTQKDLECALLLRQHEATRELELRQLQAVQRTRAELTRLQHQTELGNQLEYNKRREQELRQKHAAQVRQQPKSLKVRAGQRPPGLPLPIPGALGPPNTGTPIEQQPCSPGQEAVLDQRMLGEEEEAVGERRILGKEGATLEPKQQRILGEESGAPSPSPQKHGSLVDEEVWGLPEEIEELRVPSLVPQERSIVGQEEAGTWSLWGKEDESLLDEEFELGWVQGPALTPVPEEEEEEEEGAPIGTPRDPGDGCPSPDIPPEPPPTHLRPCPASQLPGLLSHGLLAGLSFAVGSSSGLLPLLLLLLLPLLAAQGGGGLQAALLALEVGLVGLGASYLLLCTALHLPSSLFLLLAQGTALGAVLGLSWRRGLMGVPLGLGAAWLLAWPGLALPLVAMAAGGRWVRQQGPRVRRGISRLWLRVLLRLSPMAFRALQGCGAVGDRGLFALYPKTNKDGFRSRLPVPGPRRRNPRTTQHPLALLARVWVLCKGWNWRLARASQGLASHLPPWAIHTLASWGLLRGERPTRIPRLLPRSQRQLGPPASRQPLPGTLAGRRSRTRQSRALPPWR
Particulars: at 1 µM.

For assay [7], the target named is T3, Serine/threonine-protein kinase TAO2 (Homo sapiens). To be noted: at 10 µM.
Assay [8] concerns the target T4, Serine/threonine-protein kinase TAO3 (Homo sapiens) (UniProt Q9H2K8).
T4 sequence (whole entry): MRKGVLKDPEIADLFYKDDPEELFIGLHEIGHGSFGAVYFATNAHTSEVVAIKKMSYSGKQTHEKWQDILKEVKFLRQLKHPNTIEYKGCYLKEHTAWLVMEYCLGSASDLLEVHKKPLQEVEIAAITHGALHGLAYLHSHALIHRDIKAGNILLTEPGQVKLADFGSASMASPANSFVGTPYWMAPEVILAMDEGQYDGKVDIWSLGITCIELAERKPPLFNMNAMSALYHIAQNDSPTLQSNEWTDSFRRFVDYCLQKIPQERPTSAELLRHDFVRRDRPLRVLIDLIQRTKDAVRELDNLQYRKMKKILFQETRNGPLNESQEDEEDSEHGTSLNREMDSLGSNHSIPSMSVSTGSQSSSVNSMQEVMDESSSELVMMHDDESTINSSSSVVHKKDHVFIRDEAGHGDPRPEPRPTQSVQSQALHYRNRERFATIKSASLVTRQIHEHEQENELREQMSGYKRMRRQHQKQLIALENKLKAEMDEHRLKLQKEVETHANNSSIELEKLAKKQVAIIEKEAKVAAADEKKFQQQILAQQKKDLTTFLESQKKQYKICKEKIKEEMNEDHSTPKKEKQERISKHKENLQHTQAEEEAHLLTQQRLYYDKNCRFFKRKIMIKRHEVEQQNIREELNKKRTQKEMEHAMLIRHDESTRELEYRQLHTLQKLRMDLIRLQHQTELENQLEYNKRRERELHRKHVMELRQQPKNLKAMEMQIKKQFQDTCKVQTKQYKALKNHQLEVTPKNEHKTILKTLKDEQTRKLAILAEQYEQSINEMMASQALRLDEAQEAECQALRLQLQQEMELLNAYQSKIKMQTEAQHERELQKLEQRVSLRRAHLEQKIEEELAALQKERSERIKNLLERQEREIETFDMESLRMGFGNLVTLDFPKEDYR
Particulars: at 1 µM.

Assay [9] concerns the target T4, Serine/threonine-protein kinase TAO3 (Homo sapiens). To be noted: at 10 µM.
The target in assay [10] is T5, Serine/threonine-protein kinase TBK1 (Homo sapiens) (UniProt Q9UHD2).
T5 sequence (whole entry): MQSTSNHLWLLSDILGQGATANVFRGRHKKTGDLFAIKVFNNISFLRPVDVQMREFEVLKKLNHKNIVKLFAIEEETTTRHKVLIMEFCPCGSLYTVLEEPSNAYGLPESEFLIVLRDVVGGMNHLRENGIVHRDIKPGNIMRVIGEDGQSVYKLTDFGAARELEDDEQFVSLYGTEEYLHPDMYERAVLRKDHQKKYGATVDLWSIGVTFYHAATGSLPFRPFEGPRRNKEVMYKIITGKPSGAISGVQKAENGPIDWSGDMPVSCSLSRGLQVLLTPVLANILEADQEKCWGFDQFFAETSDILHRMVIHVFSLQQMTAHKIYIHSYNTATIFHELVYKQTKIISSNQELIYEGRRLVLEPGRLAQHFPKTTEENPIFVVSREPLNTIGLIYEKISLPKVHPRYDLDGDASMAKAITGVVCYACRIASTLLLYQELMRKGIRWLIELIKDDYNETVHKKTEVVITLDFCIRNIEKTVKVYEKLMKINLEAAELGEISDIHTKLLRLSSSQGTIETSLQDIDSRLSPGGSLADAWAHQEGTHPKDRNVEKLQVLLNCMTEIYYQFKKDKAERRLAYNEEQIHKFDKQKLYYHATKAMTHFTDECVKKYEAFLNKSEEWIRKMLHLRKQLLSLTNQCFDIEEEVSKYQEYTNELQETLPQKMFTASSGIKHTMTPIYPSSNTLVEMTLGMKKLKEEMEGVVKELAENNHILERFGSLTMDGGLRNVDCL
To be noted: at 1 µM.

Regarding `Cc1ccc(NC2=CC(=O)c3sc(C)nc3C2=O)cc1`, the residual activity in [1] worked out at 113%; in [2] it was 86%; in assay [3] it was 89%; in assay [4], 91%; in [5] it was 77%; in assay [6] it was 95%. In addition, the residual activity in assay [7] turned out to be 88%; in assay [8], 94%; in [9], 93%; in assay [10] it was 77%.
